Screen size: about 5,500 compounds; about 2,000 (36%) were called active. About 18% were inconclusive and are not listed. The list shows a part of the results. Unmarked numbers belong to inactive results. Cut-off read from the data, not from the text of the source: active = normalized growth mostly below about 0.91 (no sharp cut-off); inconclusive = no clear call, values can overlap the other calls; inactive = mostly above about 0.92.
Experiment: chemical genetic growth profiling, strain panel (AID 1159580);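 note: tested at 20 µM; growth read once vehicle control cultures reached saturation at 30 °C; 1 = growth at the plate median or of vehicle wells; lower values mean less growth of the strain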
Conditions: growth OD
[1] = S. cerevisiae deletion strains, locus YAL013W, strain DEP1, active compounds read low
[2] = S. cerevisiae deletion strains, locus YBR229C, strain ROT2, active compounds read low
[3] = S. cerevisiae deletion strains, locus YDL101C, strain DUN1, active compounds read low
[4] = S. cerevisiae deletion strains, locus YDL134C, strain PPH21, active compounds read low
[5] = S. cerevisiae deletion strains, locus YDR150W, strain NUM1, active compounds read low
[6] = S. cerevisiae deletion strains, locus YEL061C, strain CIN8, active compounds read low
[7] = S. cerevisiae deletion strains, locus YGR078C, strain PAC10, active compounds read low
[8] = S. cerevisiae deletion strains, locus YHR030C, strain SLT2, active compounds read low
[9] = S. cerevisiae deletion strains, locus YHR087W, strain rtc3, active compounds read low
[10] = S. cerevisiae deletion strains, locus YJR043C, strain POL32, active compounds read low
[11] = S. cerevisiae deletion strains, locus YJR075W, strain HOC1, active compounds read low
[12] = S. cerevisiae deletion strains, locus YKL190W, strain CNB1, active compounds read low
[13] = S. cerevisiae deletion strains, locus YLR039C, strain RIC1, active compounds read low
[14] = S. cerevisiae deletion strains, locus YLR058C, strain SHM2 (second series), active compounds read low
[15] = S. cerevisiae deletion strains, locus YLR085C, strain ARP6, active compounds read low
[16] = S. cerevisiae deletion strains, locus YLR262C, strain YPT6, active compounds read low
[17] = S. cerevisiae deletion strains, locus YML094W, strain GIM5, active compounds read low
[18] = S. cerevisiae deletion strains, locus YMR219W, strain ESC1, active compounds read low
[19] = S. cerevisiae deletion strains, locus YMR263W, strain SAP30, active compounds read low
[20] = S. cerevisiae deletion strains, locus YNL153C, strain GIM3, active compounds read low
[21] = S. cerevisiae deletion strains, locus YNL298W, strain CLA4 (second series), active compounds read low
[22] = S. cerevisiae deletion strains, locus YNL322C, strain KRE1, active compounds read low
[23] = S. cerevisiae deletion strains, locus YNR030W, strain Alg12, active compounds read low
[24] = S. cerevisiae deletion strains, locus YPL055C, strain LGE1, active compounds read low
[25] = S. cerevisiae deletion strains, locus YPL241C, strain CIN2, active compounds read low
[26] = S. cerevisiae deletion strains, locus YPR135W, strain CTF4, active compounds read low

Compound `CSC(=NS(=O)(=O)c1ccccc1)SC` has a normalized growth [1] of 0.985, a normalized growth [2] of 0.979 and a normalized growth [3] of 0.98. For the same compound, the normalized growth [4] was 1.01, the normalized growth [5] was 0.938 and the normalized growth [6] was 1.03. The normalized growth [7] was 0.985, the normalized growth [8] was 0.83 and the normalized growth [9] was 1.02. It also gave a normalized growth (S. cerevisiae deletion strains, locus YJL187C, strain SWE1, active compounds read low) of 1, a normalized growth [10] of 0.96 and a normalized growth [11] of 0.977. For the same compound, the normalized growth [12] was 1, the normalized growth [13] was 0.595 (active) and the normalized growth [14] was 0.987. For the same compound, the normalized growth [15] was 0.901, the normalized growth [16] was 0.513 (active) and the normalized growth [17] was 0.921. It also gave a normalized growth [18] of 0.995, a normalized growth [19] of 0.974 and a normalized growth [20] of 1. For the same compound, the normalized growth [21] was 1.02, the normalized growth [22] was 0.971 and the normalized growth [23] was 0.989. The normalized growth [24] was 0.978, the normalized growth [25] was 0.945 and the normalized growth [26] was 0.941.

Compound `COc1ccc(C(C)=O)cc1CSC(=NS(=O)(=O)c1ccccc1)Nc1cccc(F)c1` has a normalized growth [1] of 1.01, a normalized growth [2] of 0.993 and a normalized growth [3] of 0.988. The normalized growth [4] was 0.994, the normalized growth [5] was 0.913 and the normalized growth [6] was 0.974. For the same compound, the normalized growth [7] was 1.02, the normalized growth [8] was 0.944 and the normalized growth [9] was 0.981. It also gave a normalized growth [10] of 1.01, a normalized growth [11] of 0.981 and a normalized growth [12] of 0.984. The normalized growth [13] was 0.876, the normalized growth [14] was 1 and the normalized growth [15] was 0.921. It also gave a normalized growth [16] of 0.915, a normalized growth [17] of 0.973 and a normalized growth [18] of 0.999. The normalized growth [19] was 0.998, the normalized growth (S. cerevisiae deletion strains, locus YMR307W, strain GAS1, active compounds read low) was 0.737 and the normalized growth [20] was 1.03. For the same compound, the normalized growth [21] was 0.963, the normalized growth [22] was 0.98 and the normalized growth [23] was 0.952. The normalized growth [24] was 1.02, the normalized growth [25] was 0.983 and the normalized growth [26] was 1.03. It also gave a normalized growth (S. cerevisiae strains, strain wild type, active compounds read low) of 0.988.

Reference: PubChem BioAssay AID1159580 (chemical genetic matrix, 2015)
